Laboratory results published in PubChem BioAssay AID1159580 (chemical genetic matrix, 2015).
Where “and” joins values, the source holds several entries; their conditions need not be identical. Equal entries are not always repeated. Among all 5,500 compounds or so, about 2,000 (36%) were called active. Another 18% or so got no clear call; they are omitted. Cut-off read from the data, not from the text of the source: active = normalized growth mostly below about 0.91 (no sharp cut-off); inconclusive = no clear call, values can overlap the other calls; inactive = mostly above about 0.92. This is one part of the list.

Assay: chemical genetic growth profiling, strain panel (AID 1159580);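 note: tested at 20 µM; growth read once vehicle control cultures reached saturation at 30 °C; 1 = growth at the plate median or of vehicle wells; lower values mean less growth of the strain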
Settings: S. cerevisiae deletion strains, growth OD

Measured: normalized growth

OCCN(CCO)c1nc(N2CCCCC2)c2nc(N(CCO)CCO)nc(N3CCCCC3)c2n1
active: locus YDR195W, strain ref2 0.135 | locus YKR091W, strain srl3, stronger effect = lower value 0.551 | locus YOR083W, strain WHI5, stronger effect = lower value 0.233
inactive: locus YAL013W, strain DEP1, stronger effect = lower value 1.02 | locus YAL021C, strain ccr4, stronger effect = lower value 0.962 | locus YAL026C, strain drs2, stronger effect = lower value 0.964 | locus YAL030W, strain snc1, stronger effect = lower value 0.992 | locus YAL040C, strain CLN3, stronger effect = lower value 0.999 | locus YBL061C, strain skt5, stronger effect = lower value 0.992 | locus YBR009C, strain hhf1, stronger effect = lower value 0.981 | locus YBR021W, strain FUR4, stronger effect = lower value 0.956 | locus YBR023C, strain chs3, stronger effect = lower value 1 | locus YBR171W, strain sec66, stronger effect = lower value 0.994 | locus YBR229C, strain ROT2, stronger effect = lower value 1.01 | locus YBR231C, strain swc5, stronger effect = lower value 0.944 | locus YBR279W, strain paf1, stronger effect = lower value 0.986 | locus YCL011C, strain gbp2, stronger effect = lower value 0.998 | locus YCL016C, strain dcc1, stronger effect = lower value 1.03 | locus YCL029C, strain bik1, stronger effect = lower value 1.01 | locus YCL061C, strain MRC1 (second series), stronger effect = lower value 1 | locus YCL061C, strain MRC1, stronger effect = lower value 1 | locus YCL069W, strain vba3, stronger effect = lower value 0.97 | locus YCR088W, strain abp1, stronger effect = lower value 0.989 | locus YDL005C, strain med2, stronger effect = lower value 0.978 | locus YDL035C, strain GPR1, stronger effect = lower value 1.01 | locus YDL040C, strain nat1, stronger effect = lower value 0.976 | locus YDL074C, strain BRE1, stronger effect = lower value 0.979 | locus YDL101C, strain DUN1, stronger effect = lower value 1 | locus YDL134C, strain PPH21, stronger effect = lower value 1 | locus YDL185W, strain tfp1, stronger effect = lower value 0.995 | locus YDL192W, strain arf1, stronger effect = lower value 0.999 | locus YDR001C, strain nth1, stronger effect = lower value 0.993 | locus YDR069C, strain doa4, stronger effect = lower value 0.969 | locus YDR101C, strain arx1, stronger effect = lower value 0.99 | locus YDR137W, strain rgp1, stronger effect = lower value 1.01 | locus YDR150W, strain NUM1, stronger effect = lower value 1.01 | locus YDR159W, strain sac3, stronger effect = lower value 0.937 | locus YDR162C, strain NBP2, stronger effect = lower value 1 | locus YDR297W, strain sur2, stronger effect = lower value 0.997 | locus YDR318W, strain mcm21, stronger effect = lower value 0.996 | locus YDR334W, strain swr1, stronger effect = lower value 0.974 | locus YDR335W, strain msn5, stronger effect = lower value 0.988 | locus YDR363W, strain ESC2, stronger effect = lower value 1.03 | locus YDR388W, stronger effect = lower value 0.998 | locus YDR392W, strain spt3, stronger effect = lower value 0.898 | locus YDR502C, strain sam2, stronger effect = lower value 1.01 | locus YEL003W, strain gim4, stronger effect = lower value 0.964 | locus YEL037C, strain rad23, stronger effect = lower value 0.965 | locus YEL061C, strain CIN8 (second series), stronger effect = lower value 0.976 | locus YEL061C, strain CIN8, stronger effect = lower value 1.01 | locus YER002W, strain NOP16, stronger effect = lower value 1 | locus YER015W, strain faa2, stronger effect = lower value 0.978 | locus YER016W, strain bim1, stronger effect = lower value 0.976 | locus YER110C, stronger effect = lower value 1 | locus YER111C, strain swi4, stronger effect = lower value 0.971 | locus YER155C, strain BEM2 (second series), stronger effect = lower value 0.992 | locus YER155C, strain BEM2, stronger effect = lower value 1.01 | locus YER167W, strain BCK2, stronger effect = lower value 1.02 | locus YFR010W, strain ubp6, stronger effect = lower value 0.956 | locus YGL078C, strain dbp3, stronger effect = lower value 1 | locus YGL086W, strain mad1, stronger effect = lower value 0.998 | locus YGL167C, strain pmr1, stronger effect = lower value 0.987 | locus YGL173C, strain kem1, stronger effect = lower value 0.982 | locus YGL227W, strain vid30, stronger effect = lower value 0.989 | locus YGL240W, strain doc1, stronger effect = lower value 0.979 | locus YGL248W, strain PDE1, stronger effect = lower value 1.01 | locus YGL253W, strain hxk2, stronger effect = lower value 0.956 | locus YGR135W, strain pre9, stronger effect = lower value 0.993 | locus YGR229C, strain SMI1, stronger effect = lower value 0.996 | locus YGR252W, strain gcn5, stronger effect = lower value 0.931 | locus YHR013C, strain ard1, stronger effect = lower value 0.988 | locus YHR027C, strain rpn1, stronger effect = lower value 0.984 | locus YHR030C, strain SLT2, stronger effect = lower value 1.01 | locus YHR079C, strain IRE1 (second series), stronger effect = lower value 0.994 | locus YHR079C, strain IRE1, stronger effect = lower value 1.1 | locus YHR094C, strain hxt1, stronger effect = lower value 0.998 | locus YHR129C, strain ARP1, stronger effect = lower value 1.01 | locus YHR142W, strain chs7, stronger effect = lower value 0.97 | locus YHR200W, strain rpn10, stronger effect = lower value 1 | locus YIL066C, strain RNR3, stronger effect = lower value 1.02 | locus YIL073C, strain SPO22, stronger effect = lower value 1.01 | locus YIL125W, strain kgd1, stronger effect = lower value 1 | locus YIR030C, strain dcg1, stronger effect = lower value 0.995 | locus YJL092W, strain hpr5, stronger effect = lower value 0.979 | locus YJL095W, strain BCK1 (second series), stronger effect = lower value 0.997 | locus YJL095W, strain BCK1, stronger effect = lower value 0.988 and 1.01 | locus YJL115W, strain asf1, stronger effect = lower value 0.99 | locus YJL129C, strain trk1, stronger effect = lower value 0.95 | locus YJL134W, strain LCB3, stronger effect = lower value 1 | locus YJL154C, strain vps35, stronger effect = lower value 0.992 | locus YJL164C, strain tpk1, stronger effect = lower value 0.975 | locus YJL166W, strain qcr8, stronger effect = lower value 1.01 | locus YJL168C, strain set2, stronger effect = lower value 0.991 | locus YJL187C, strain SWE1 (second series), stronger effect = lower value 1 | locus YJL187C, strain SWE1, stronger effect = lower value 0.989 | locus YJR043C, strain POL32, stronger effect = lower value 1.01 | locus YJR066W, strain TOR1, stronger effect = lower value 0.982 | locus YJR075W, strain HOC1, stronger effect = lower value 0.997 | locus YKL009W, strain mrt4, stronger effect = lower value 0.998 | locus YKL068W, stronger effect = lower value 1 | locus YKL085W, strain MDH1 (second series), stronger effect = lower value 1.01 | locus YKL085W, strain MDH1, stronger effect = lower value 1.01 | locus YKL160W, strain elf1, stronger effect = lower value 1.04 | locus YKL190W, strain CNB1, stronger effect = lower value 1.01 | locus YKR001C, strain vps1, stronger effect = lower value 1.02 | locus YKR026C, strain gcn3, stronger effect = lower value 0.991 | locus YLL001W, strain dnm1, stronger effect = lower value 1 | locus YLL026W, stronger effect = lower value 0.99 | locus YLL041C, strain sdh2, stronger effect = lower value 0.969 | locus YLR027C, strain aat2, stronger effect = lower value 0.986 | locus YLR039C, strain RIC1, stronger effect = lower value 1.06 | locus YLR058C, strain SHM2, stronger effect = lower value 1.01 | locus YLR102C, strain apc9, stronger effect = lower value 0.987 | locus YLR113W, strain HOG1, stronger effect = lower value 0.999 | locus YLR221C, strain rsa3, stronger effect = lower value 1.02 | locus YLR258W, strain gsy2, stronger effect = lower value 0.997 | locus YLR262C, strain YPT6 (second series), stronger effect = lower value 1.02 | locus YLR262C, strain YPT6, stronger effect = lower value 0.994 | locus YLR268W, strain sec22, stronger effect = lower value 1.01 | locus YLR320W, strain mms22, stronger effect = lower value 1.04 | locus YLR330W, strain CHS5, stronger effect = lower value 1.01 | locus YLR342W, strain FKS1 (second series), stronger effect = lower value 1.02 | locus YLR342W, strain FKS1, stronger effect = lower value 0.99 | locus YLR357W, strain rsc2, stronger effect = lower value 0.985 | locus YLR370C, strain arc18, stronger effect = lower value 0.999 | locus YLR371W, strain rom2, stronger effect = lower value 0.996 | locus YLR384C, strain iki3, stronger effect = lower value 0.994 | locus YLR418C, strain cdc73, stronger effect = lower value 0.976 | locus YML016C, strain PPZ1, stronger effect = lower value 1.01 | locus YML032C, strain rad52, stronger effect = lower value 0.988 | locus YML120C, strain ndi1, stronger effect = lower value 1.02 | locus YML124C, strain tub3, stronger effect = lower value 0.995 | locus YMR058W, strain fet3, stronger effect = lower value 0.968 | locus YMR078C, strain ctf18, stronger effect = lower value 0.994 | locus YMR125W, strain sto1, stronger effect = lower value 0.992 | locus YMR129W, stronger effect = lower value 0.983 | locus YMR205C, strain PFK2, stronger effect = lower value 1.01 | locus YMR223W, strain ubp8, stronger effect = lower value 0.997 | locus YMR231W, strain pep5, stronger effect = lower value 0.989 | locus YMR307W, strain GAS1, stronger effect = lower value 1.02 and 0.989 | locus YNL067W, strain RPL9B, stronger effect = lower value 1 | locus YNL071W, strain lat1, stronger effect = lower value 0.98 | locus YNL128W, strain TEP1, stronger effect = lower value 0.995 | locus YNL153C, strain GIM3, stronger effect = lower value 0.968 | locus YNL175C, strain NOP13, stronger effect = lower value 0.993 | locus YNL183C, strain NPR1, stronger effect = lower value 0.956 | locus YNL197C, strain WHI3, stronger effect = lower value 0.988 | locus YNL209W, strain ssb2, stronger effect = lower value 0.993 | locus YNL224C, strain SQS1, stronger effect = lower value 0.999 | locus YNL233W, strain BNI4, stronger effect = lower value 0.982 | locus YNL248C, strain rpa49, stronger effect = lower value 0.973 | locus YNL250W, strain rad50, stronger effect = lower value 1.01 | locus YNL271C, strain bni1, stronger effect = lower value 0.998 | locus YNL298W, strain CLA4, stronger effect = lower value 0.991 | locus YNL307C, strain MCK1, stronger effect = lower value 0.997 | locus YNL322C, strain KRE1 (second series), stronger effect = lower value 0.988 | locus YNL322C, strain KRE1, stronger effect = lower value 1.02 | locus YNR049C, strain mso1, stronger effect = lower value 0.984 | locus YNR052C, strain pop2, stronger effect = lower value 1 | locus YOL012C, strain htz1 2.13 | locus YOL147C, strain pex11, stronger effect = lower value 1 | locus YOR001W, strain rrp6, stronger effect = lower value 0.928 | locus YOR061W, strain CKA2, stronger effect = lower value 1.02 | locus YOR069W, strain VPS5, stronger effect = lower value 1.01 | locus YOR070C, strain gyp1, stronger effect = lower value 0.996 | locus YOR080W, strain dia2, stronger effect = lower value 0.986 | locus YOR083W, strain WHI5 (second series), stronger effect = lower value 0.981 | locus YOR106W, strain vam3, stronger effect = lower value 1.01 | locus YOR136W, strain idh2, stronger effect = lower value 1 | locus YOR144C, strain elg1, stronger effect = lower value 0.999 | locus YOR184W, strain ser1, stronger effect = lower value 0.997 | locus YOR231W, strain MKK1, stronger effect = lower value 1.02 | locus YOR265W, strain rbl2, stronger effect = lower value 0.997 | locus YOR270C, strain vph1, stronger effect = lower value 0.948 | locus YOR290C, strain snf2, stronger effect = lower value 0.931 | locus YOR316C, strain cot1, stronger effect = lower value 0.999 | locus YPL051W, strain arl3, stronger effect = lower value 1.05 | locus YPL055C, strain LGE1, stronger effect = lower value 0.996 and 1.03 | locus YPL078C, strain atp4, stronger effect = lower value 1 | locus YPL106C, strain sse1, stronger effect = lower value 1.01 | locus YPL240C, strain hsp82, stronger effect = lower value 0.99 | locus YPL241C, strain CIN2, stronger effect = lower value 1 | locus YPL256C, strain CLN2, stronger effect = lower value 1 | locus YPR119W, strain clb2, stronger effect = lower value 0.994 | locus YPR141C, strain kar3, stronger effect = lower value 0.995 | locus YPR163C, strain tif3, stronger effect = lower value 1 | locus YPR167C, strain met16, stronger effect = lower value 0.996 | strain wtn01, stronger effect = lower value 0.994
